From PubChem BioAssay AID652234 (Broad Institute, 2013) come the findings set out here.

For this test, the target named is Ubiquitin carboxyl-terminal hydrolase 9X (Homo sapiens) (UniProt Q93008). Briefly: USP9X direct binding, late-stage follow-up, orthogonal assay, biophysical, surface plasmon resonance (AID 652234). To be noted: Recombinant USP9X, SPR Biacore T200, RU; at 100 µM (top of the series). (Surface plasmon resonance follows binding to a sensor surface in real time, without labels.)

Activity calls are given as the source filed them. The rule behind the calls is not given here.

Chain of Ubiquitin carboxyl-terminal hydrolase 9X (Homo sapiens) (Q93008 whole entry, looked up): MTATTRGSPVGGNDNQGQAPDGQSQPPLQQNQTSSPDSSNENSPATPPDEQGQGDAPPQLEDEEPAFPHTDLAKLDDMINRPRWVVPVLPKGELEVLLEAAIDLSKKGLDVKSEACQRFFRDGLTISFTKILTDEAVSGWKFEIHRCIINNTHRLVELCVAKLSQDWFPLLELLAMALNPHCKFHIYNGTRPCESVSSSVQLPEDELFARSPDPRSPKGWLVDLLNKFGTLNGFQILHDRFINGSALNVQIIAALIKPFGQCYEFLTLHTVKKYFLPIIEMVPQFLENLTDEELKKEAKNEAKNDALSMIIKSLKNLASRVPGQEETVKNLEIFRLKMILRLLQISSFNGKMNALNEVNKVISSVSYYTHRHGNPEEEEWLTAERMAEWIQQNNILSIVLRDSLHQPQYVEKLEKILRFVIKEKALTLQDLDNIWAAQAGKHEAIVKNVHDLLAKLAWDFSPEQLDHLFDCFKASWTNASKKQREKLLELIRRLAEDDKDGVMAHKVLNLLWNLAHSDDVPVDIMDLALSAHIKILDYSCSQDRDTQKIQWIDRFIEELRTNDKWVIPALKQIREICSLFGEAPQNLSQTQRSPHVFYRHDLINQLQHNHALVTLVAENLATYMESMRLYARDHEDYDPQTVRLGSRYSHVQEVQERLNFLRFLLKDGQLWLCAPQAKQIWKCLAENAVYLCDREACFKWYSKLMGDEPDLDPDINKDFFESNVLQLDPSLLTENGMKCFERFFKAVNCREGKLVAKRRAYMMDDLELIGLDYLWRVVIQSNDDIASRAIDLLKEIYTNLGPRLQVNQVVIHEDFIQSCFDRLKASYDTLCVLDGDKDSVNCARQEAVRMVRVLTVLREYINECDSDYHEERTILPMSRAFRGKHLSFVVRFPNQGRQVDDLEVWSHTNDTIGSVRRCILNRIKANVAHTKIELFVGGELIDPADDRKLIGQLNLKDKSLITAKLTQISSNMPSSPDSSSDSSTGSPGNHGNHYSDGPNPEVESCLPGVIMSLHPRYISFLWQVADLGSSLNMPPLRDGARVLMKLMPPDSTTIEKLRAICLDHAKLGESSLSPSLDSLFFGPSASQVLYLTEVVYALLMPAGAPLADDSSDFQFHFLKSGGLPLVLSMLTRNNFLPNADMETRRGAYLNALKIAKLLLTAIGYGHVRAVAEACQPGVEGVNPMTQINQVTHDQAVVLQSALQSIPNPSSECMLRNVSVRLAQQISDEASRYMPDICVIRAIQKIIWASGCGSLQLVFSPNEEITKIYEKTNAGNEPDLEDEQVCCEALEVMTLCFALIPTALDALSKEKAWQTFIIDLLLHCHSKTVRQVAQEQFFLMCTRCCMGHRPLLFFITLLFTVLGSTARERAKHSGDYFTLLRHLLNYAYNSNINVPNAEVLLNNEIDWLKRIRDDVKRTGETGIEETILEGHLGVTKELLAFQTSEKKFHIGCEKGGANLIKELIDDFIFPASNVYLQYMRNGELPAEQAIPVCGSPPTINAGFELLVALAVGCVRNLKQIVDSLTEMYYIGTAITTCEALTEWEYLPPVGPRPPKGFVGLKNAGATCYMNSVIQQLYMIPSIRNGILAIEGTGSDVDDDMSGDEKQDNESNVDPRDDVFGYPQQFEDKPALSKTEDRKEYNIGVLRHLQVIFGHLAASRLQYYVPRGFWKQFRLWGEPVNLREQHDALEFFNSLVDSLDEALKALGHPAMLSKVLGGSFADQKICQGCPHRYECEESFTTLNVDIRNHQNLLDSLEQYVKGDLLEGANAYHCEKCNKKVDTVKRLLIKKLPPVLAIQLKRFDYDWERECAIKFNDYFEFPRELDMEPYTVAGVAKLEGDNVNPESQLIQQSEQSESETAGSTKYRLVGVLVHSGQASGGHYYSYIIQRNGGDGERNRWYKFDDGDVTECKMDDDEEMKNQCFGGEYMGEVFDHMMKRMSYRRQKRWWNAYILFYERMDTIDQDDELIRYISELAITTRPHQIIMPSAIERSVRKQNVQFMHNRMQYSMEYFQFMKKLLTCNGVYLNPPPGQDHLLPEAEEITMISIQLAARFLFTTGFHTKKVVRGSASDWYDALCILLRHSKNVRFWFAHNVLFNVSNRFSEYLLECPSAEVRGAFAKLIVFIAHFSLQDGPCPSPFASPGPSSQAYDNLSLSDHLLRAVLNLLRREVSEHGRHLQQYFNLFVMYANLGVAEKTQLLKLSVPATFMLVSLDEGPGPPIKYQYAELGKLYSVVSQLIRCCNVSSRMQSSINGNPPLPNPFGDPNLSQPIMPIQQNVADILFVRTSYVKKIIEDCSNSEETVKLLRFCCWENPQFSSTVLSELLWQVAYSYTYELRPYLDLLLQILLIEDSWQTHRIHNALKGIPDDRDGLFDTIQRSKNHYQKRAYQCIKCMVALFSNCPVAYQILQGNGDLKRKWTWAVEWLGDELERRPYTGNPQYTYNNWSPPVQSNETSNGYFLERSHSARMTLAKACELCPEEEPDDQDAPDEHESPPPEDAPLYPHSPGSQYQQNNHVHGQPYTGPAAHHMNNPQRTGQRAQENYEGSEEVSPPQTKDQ

`C[C@@H]1CN([C@@H](C)CO)C(=O)c2cccc(NC(=O)Nc3cccc4ccccc34)c2O[C@H]1CN(C)S(=O)(=O)c1ccc2c(c1)OCCO2`: the binding signal (RU), higher = more binding was 11.2 (active).
